Rows were chosen to be rich in hits. Some 2% of all compounds tested hit in one or more screens of this group.
FUS yeast rescue: qHTS for Suppressors of FUS Proteinopathy: Primary screen using FUS-linked yeast assay; Potency, µM (doses to about 76.6 µM), most hits filed as activators; S. cerevisiae FUS-expressing, growth rescue, OD600, 24 h; actives 0.24% (n = 390,000); further: nearly all actives have a fitted effect of over 55% in size
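Steps: raffinose overnight preculture; dilution to OD 0.005 in 2% galactose minimal medium; compound addition (concentration series); 24hr at 30C, 99% humidity; absorbance read at 600 nm.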
aSyn rescue: qHTS of alpha-syn Inhibitors; Yeast expressing alpha-synuclein, growth rescue, BacTiter-Glo, 24 h; Potency, µM (top dose mostly 46.1 µM), actives largely listed as activators; actives 0.14% (n = 370,000); further: nearly all actives have a fitted effect of over 65% in size
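Screening used galactose-induced yeast with toxic alpha-synuclein levels, exposed to compound for 24 hr at 30 deg C. Cell growth, read with BacTiter-Glo luminescence, gave the measured signal.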
LDHA block: qHTS assay for inhibitors of human lactate dehydrogenase | purified LDHA, NADH/diaphorase-resazurin fluorescence; hits give low values | activity change, % (values are at about 110 or 230 µM) | actives 0.15% (n = 480,000) | AID 1347041, 2019; in the data active means activity change below about -30%; inconclusive means mostly about -25% to -30%
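Resorufin fluorescence (ex540/em590), read at 0 and 20 min after diaphorase/resazurin addition, reports the NADH left after a 5 min room-temperature reaction of 2 nM human LDH5 with 0.06 mM NADH and 0.2 mM pyruvate.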
TDP43 rescue: qHTS of TDP-43 Inhibitors; Potency, µM (doses to about 46.1 µM), usual class: activators; actives 1.8% (n = 410,000); TDP-43 expressing yeast growth rescue, BacTiter-Glo, 24 h; further: nearly all actives have a fitted effect of over 50% in size
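Yeast cells expressing TDP-43 under galactose induction are exposed to compounds for 24 hr at 30 deg C. BacTiter-Glo luminescence measures growth, so protective compounds score as activators.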
mIDH1 inhibitor: qHTS for Inhibitors of mutant isocitrate dehydrogenase 1 (IDH1): qHTS | Isocitrate dehydrogenase [NADP] cytoplasmic (Homo sapiens), O75874 | IDH1-R132H enzyme, NADPH consumption, diaphorase/resazurin fluorescence | Potency, µM (titrated, usually from 76.6 µM), actives largely listed as inhibitors | actives 0.093% (n = 390,000) | AID 602179, 2012; further: nearly all actives have a fitted effect of over 65% in size
Target sequence (O75874 whole entry R132H, stated change not applied): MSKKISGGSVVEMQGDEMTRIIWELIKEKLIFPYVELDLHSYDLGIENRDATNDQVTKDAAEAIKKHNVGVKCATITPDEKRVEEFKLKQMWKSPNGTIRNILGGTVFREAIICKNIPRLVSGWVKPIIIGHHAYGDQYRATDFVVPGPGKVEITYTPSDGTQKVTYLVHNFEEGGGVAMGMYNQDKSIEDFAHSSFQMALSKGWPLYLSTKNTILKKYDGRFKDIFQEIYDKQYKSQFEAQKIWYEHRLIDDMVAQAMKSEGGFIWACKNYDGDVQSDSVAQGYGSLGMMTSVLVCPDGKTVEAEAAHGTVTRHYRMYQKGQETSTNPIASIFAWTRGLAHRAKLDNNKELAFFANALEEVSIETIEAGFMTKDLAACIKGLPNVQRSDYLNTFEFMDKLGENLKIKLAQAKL
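IDH1-R132H (0.5 ug/mL dispensed) in pH 7.5 Tris buffer was preincubated 30 min with compound, then given a substrate mix of 0.016 mM NADPH and 2 mM alpha-KG for 80 min at room temperature; remaining NADPH was read by diaphorase/resazurin fluorescence.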
Abeta yeast res: qHTS for compounds that reverse cellular toxicity of Amyloid beta (A-beta) peptide in yeast: Primary Screen. actives 0.063% (n = 410,000). Potency, µM (top dose mostly 46.1 µM), most hits filed as activators. AID 1347071, 2019. yeast expressing A-beta42, growth rescue, OD600, 48 h; response scale: 0% DMSO, 100% iron-clioquinol control; further: nearly all actives have a fitted effect of over 55% in size
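Yeast growth medium received pinned compounds, then yeast cells expressing toxic A-beta were added; plates incubated at 30 C for 48 hr. Growth read as absorbance at 600 nm, normalized to DMSO and equimolar FeCl3 plus clioquinol controls.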
Large screens that a line does not name were inactive. Unless noted, the call rests on the fitted dose curve; in most records, active means well fitted curve in the direction sought with a large enough effect; inconclusive means small, poorly fitted or top-dose-only effect, or another doubt; inactive means no such curve, though single readings can be large; an effect the other way counts as inactive or inconclusive.

CCOc1ccccc1NC(=S)Nc1ncccc1C	TDP43 rescue 14µM (no result: FUS yeast rescue)
COc1ccccc1N1CCN(CC(=O)NCC2CCCO2)CC1 (configuration not stated)	LDHA block -43
O=C(O)c1ccc(-c2ccccc2)o1	none (no result: FUS yeast rescue, aSyn rescue, TDP43 rescue, mIDH1 inhibitor, Abeta yeast res)
COCC(C)Nc1ncnc2c1c(-c1ccccc1)cn2-c1cccc(C(F)(F)F)c1 (configuration not stated)	none (no result: FUS yeast rescue, aSyn rescue, TDP43 rescue, mIDH1 inhibitor, Abeta yeast res)
COC(=O)c1cccc(NCc2ccc(C(F)(F)F)cc2)c1	none (no result: FUS yeast rescue, aSyn rescue, TDP43 rescue, mIDH1 inhibitor, Abeta yeast res)
N#C/C(=C/c1ccc(-c2ccccc2)cc1)C(=O)Nc1ccc(N2CCOCC2)cc1	none (no result: FUS yeast rescue, aSyn rescue, TDP43 rescue, mIDH1 inhibitor, Abeta yeast res)
Cc1ccc(CNC(=O)CCSCc2cnn(-c3ccccc3)c2-n2cccc2)cc1	TDP43 rescue 20µM (no result: aSyn rescue)
Cc1nc(S(=O)(=O)c2cccc(Cl)c2)nc2c1CCC2	aSyn rescue inconclusive, TDP43 rescue 14µM (no result: FUS yeast rescue)
O=C(O)c1cccc(-c2csc(C(O)c3ccc(F)c(F)c3)n2)c1 (configuration not stated)	TDP43 rescue inconclusive (no result: mIDH1 inhibitor)
COc1ccc(N(C(=O)c2ccncc2)S(=O)(=O)c2ccc(Cl)cc2)cc1	aSyn rescue 10µM, TDP43 rescue 0.891µM
CCOC(=O)c1ccc(NC(=O)c2nc[nH]c2C(=O)N[C@@H](CC(C)C)C(=O)OC(C)(C)C)cc1	FUS yeast rescue inconclusive
Cc1nc(S(=O)(=O)c2ccc(Cl)cc2Cl)nc2c1CCC2	none
CSc1nc2ncc3c(n2n1)CC1c2ccccc2CCN1C3=O (configuration not stated)	TDP43 rescue 16µM (no result: aSyn rescue)
CC(C)(C)OC(=O)NCCCC[C@H](NC(=O)c1[nH]cnc1C(=O)Nc1ccc(Cl)cc1)C(=O)OC(C)(C)C	FUS yeast rescue 16µM
FCCCOc1ccc(-c2ccnc3ncnn23)cc1	TDP43 rescue 22.4µM
CCOc1ccc2c(c1)cc(C(=O)Nc1ccccc1OCC)n2C	LDHA block -33 (no result: FUS yeast rescue, aSyn rescue, TDP43 rescue, mIDH1 inhibitor, Abeta yeast res)
O=C(c1ccc(-c2cccc(C(F)(F)F)c2)o1)N1CCN(c2ccccc2O)CC1	TDP43 rescue 16µM, Abeta yeast res inconclusive
O=C(CNC(=O)c1ccc(-c2ccccc2)cc1)OCc1ncc(-c2ccccc2)o1	none (no result: FUS yeast rescue, aSyn rescue, TDP43 rescue, mIDH1 inhibitor, Abeta yeast res)
O=C(O)c1cccc2c1C(=O)c1ccc(-c3ccc(F)cc3OCc3ccccc3)cc1S2(=O)=O	none
O=S(=O)(c1ccc(NC(=S)N/N=C/c2ccc(N3CCOCC3)cc2)cc1)N1CCOCC1	none (no result: FUS yeast rescue)
Cc1cc(C)cc(Cn2ncc(Cl)c(Cl)c2=O)c1	TDP43 rescue 18µM (no result: FUS yeast rescue)
CC(O)(c1cccc(F)c1)c1nc(-c2ccccc2)cs1 (configuration not stated)	none (no result: mIDH1 inhibitor)
Cc1ccccc1C(=O)Oc1ccc(Br)cc1C(=S)N1CCCC1	none
Cc1ccc(C)c(N2N=C(C(=O)Nc3ccccc3S(=O)(=O)N3CCCCC3)CCC2=O)c1	none (no result: FUS yeast rescue, aSyn rescue, TDP43 rescue, mIDH1 inhibitor, Abeta yeast res)
O=C(CCSCc1cnn(-c2ccccc2)c1-n1cccc1)NCc1ccc(Cl)cc1	TDP43 rescue 20µM, Abeta yeast res inconclusive (no result: aSyn rescue)
Cc1cccc(C(=O)N2CCC(n3nnc4cc(F)ccc43)CC2)c1	TDP43 rescue 22µM
CCCCCCCNC(=O)C1(CC2CC(c3cccc(Br)c3)=NO2)CCN(C(=O)CCCCCBr)CC1 (configuration not stated)	FUS yeast rescue 28µM, TDP43 rescue inconclusive
C=CCn1c(SCc2ccc(C#N)cc2)nnc1-c1cccc(Cl)c1	TDP43 rescue 14µM
Clc1ccc(OCc2nn3c(-c4ccco4)nnc3s2)cc1	TDP43 rescue 18µM
OC(c1ccccc1)(c1nc(-c2cccc(C(F)(F)F)c2)cs1)C(F)(F)F (configuration not stated)	none (no result: mIDH1 inhibitor)
O=C(c1ccc(-c2cc(Cl)ccc2Cl)o1)N1CCOCC1	TDP43 rescue inconclusive
N#C/C(=C\c1ccc2cccnc2c1)c1nc2ccccc2[nH]1	none (no result: FUS yeast rescue, aSyn rescue, TDP43 rescue, mIDH1 inhibitor, Abeta yeast res)
CCn1nc(C(=O)Nc2nc(-c3ccc(NC(C)=O)cc3)cs2)c2ccccc2c1=O	LDHA block -31 (no result: FUS yeast rescue, aSyn rescue, TDP43 rescue, mIDH1 inhibitor, Abeta yeast res)
C=CCNC(=S)Nc1ccc(Cl)cc1Cl	none (no result: FUS yeast rescue, aSyn rescue, TDP43 rescue, mIDH1 inhibitor, Abeta yeast res)
CCn1cnc2c1c(=O)n(CC(=O)OCCOc1cccc(Cl)c1)c(=O)n2Cc1ccccc1	none (no result: FUS yeast rescue, aSyn rescue, TDP43 rescue, mIDH1 inhibitor, Abeta yeast res)
O=CN1Cc2ccccc2-c2ccccc2C1	TDP43 rescue 12.6µM
C[C@H](NC(=O)c1[nH]cnc1C(=O)Nc1ccccc1)c1ccccc1	TDP43 rescue 25µM
O=C(N/N=C/c1ccccn1)c1sc2ccccc2c1Cl	aSyn rescue 3.2µM, TDP43 rescue inconclusive, Abeta yeast res inconclusive
O=c1c(Cl)c(Cl)cnn1Cc1ccccc1Cl	TDP43 rescue 35µM (no result: FUS yeast rescue)
C[C@@H](NC(=O)c1nc[nH]c1C(=O)N[C@@H](CCCCNC(=O)OC(C)(C)C)C(=O)OC(C)(C)C)c1ccccc1	FUS yeast rescue 20µM
CCN(CC)S(=O)(=O)c1cccc(NC(=O)c2cc3ccccc3o2)c1	TDP43 rescue inconclusive
C[C@@H](NC(=O)c1nc[nH]c1C(=O)N[C@@H](Cc1ccccc1)C(=O)OC(C)(C)C)c1ccccc1	FUS yeast rescue 20µM
CC(C)NC(=O)CN(C)C(=O)CCl	none (no result: FUS yeast rescue, aSyn rescue, TDP43 rescue, mIDH1 inhibitor, Abeta yeast res)
COc1ccc(N2C(=O)CC(N3CCN(c4ccc(Cl)cc4)CC3)C2=O)cc1 (configuration not stated)	none
O=C(CCN1CCC(c2ccccc2)C1)c1cccc2ccccc12 (configuration not stated)	none (no result: FUS yeast rescue, aSyn rescue, TDP43 rescue, mIDH1 inhibitor, Abeta yeast res)
O=C(/C=C/c1ccc2c(c1)OCO2)N1CCN(c2ccccc2F)CC1	TDP43 rescue 35µM (no result: FUS yeast rescue)

Compound activity (PubChem BioAssay)
